# A selection: hits, their analogues and other compounds. The true share with any hit is near 1.9%.
# SK-BR-3 tox 24h: SK-BR-3 proliferation inhibitors, primary screen, cell-based, human, 24 h; SK-BR-3 viability, CellTiter-Glo ATP luminescence; active compounds read low; viability, % at 10 µM; 41,000 compounds, 0.47% hits;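 active = viability at or below the median of all test compounds minus 3 SD, in both replicates if run twice, cut at about 45% in these data; inconclusive = duplicate replicates that disagree with each other; inactive = viability above that cutoff in every replicate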
# Her2 expr inh: inhibitors of Her2 protein expression, primary screen, SKBR-3 cells, AlphaScreen, 66K library | Receptor tyrosine-protein kinase erbB-2 (Homo sapiens), P04626 | SKBR-3 HER2 protein level, 18-24 h; active compounds read low | HER2 level % of control, % at 10 µM | 65,000 compounds, 0.69% hits | AID 645, 2007;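 active = HER2 level under 5% of the carrier-only control; inconclusive = no clear call, values can overlap the other calls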;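 note: lower value means stronger loss of Her2 protein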
# Target sequence (P04626 whole entry, looked up): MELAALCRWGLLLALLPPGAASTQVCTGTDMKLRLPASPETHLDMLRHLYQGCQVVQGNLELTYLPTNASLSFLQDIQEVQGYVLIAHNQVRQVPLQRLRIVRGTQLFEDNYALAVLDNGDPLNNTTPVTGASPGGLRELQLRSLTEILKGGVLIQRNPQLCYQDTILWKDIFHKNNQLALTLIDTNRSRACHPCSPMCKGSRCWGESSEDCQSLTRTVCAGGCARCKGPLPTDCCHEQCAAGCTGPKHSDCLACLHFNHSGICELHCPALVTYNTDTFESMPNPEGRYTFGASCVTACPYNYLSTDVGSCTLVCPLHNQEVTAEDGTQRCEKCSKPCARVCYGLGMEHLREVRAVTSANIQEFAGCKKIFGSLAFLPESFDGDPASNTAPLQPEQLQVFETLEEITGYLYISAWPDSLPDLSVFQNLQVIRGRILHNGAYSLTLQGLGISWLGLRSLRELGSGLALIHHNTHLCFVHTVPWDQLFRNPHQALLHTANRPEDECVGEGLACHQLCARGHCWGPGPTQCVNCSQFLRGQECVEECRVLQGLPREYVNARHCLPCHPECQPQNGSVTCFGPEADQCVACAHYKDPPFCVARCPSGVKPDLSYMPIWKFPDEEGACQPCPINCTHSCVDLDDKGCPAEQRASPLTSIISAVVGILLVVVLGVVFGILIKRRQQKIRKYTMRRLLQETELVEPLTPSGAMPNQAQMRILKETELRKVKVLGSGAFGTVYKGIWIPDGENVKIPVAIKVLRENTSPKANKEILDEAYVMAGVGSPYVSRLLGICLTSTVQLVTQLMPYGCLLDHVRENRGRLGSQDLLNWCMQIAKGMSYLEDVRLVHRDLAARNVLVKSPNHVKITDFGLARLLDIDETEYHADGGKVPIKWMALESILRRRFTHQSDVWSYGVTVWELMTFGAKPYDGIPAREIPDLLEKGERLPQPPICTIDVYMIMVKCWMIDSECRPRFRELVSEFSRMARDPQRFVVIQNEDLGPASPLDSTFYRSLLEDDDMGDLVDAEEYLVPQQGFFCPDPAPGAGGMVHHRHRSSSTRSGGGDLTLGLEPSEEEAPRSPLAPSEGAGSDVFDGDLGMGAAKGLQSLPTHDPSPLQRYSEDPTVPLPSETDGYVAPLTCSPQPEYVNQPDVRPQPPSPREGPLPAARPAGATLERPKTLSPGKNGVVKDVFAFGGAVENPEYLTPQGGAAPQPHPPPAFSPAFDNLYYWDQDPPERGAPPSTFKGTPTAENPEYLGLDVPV
# Jurkat viability: cytotoxicity toward Jurkat T cells, primary screen, cytotoxicity control, cell-based, Jurkat E6.1, 60K MLSMR library; 56,000 compounds, 1.2% hits; inhibition, % at 4 µM; Jurkat E6.1 viability, ATP luminescence, 48 h;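 active = inhibition above the mean inhibition of all tested compounds plus 3 SD, cut at about 28% in these data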
# A number is an active result; n = inactive; u = inconclusive; x = no result shown.
SMILES,SK-BR-3 tox 24h,Her2 expr inh,Jurkat viability
CCCCn1nnnc1SCC(=O)Nc1ccc2c(c1)OCO2,n,n,n
CCCCn1c(SCC(=O)c2ccccc2)nc2c1c(=O)[nH]c(=O)n2C,x,n,n
CC1CCCC(NC(=O)c2cn(C)c3ccc(S(=O)(=O)N4CCCC4)cc3c2=O)C1C (stereo unspecified),n,n,n
CC(=O)c1cc2c(cc1NS(=O)(=O)c1ccc3c(c1)OCCO3)OCO2,n,n,n
CCOC(=O)c1c(C)c(C(=O)Nc2cc(OC)ccc2OC)c(C)n1CC,x,n,35
CCSC1(SCC)N=C(N)C2(C#N)C(c3ccc(OC)c(OC)c3OC)C12C#N (stereo unspecified),n,3.5,n
C=CCn1c(SCn2nnc3ccccc3c2=O)nc2scc(-c3cccs3)c2c1=O,x,n,n
Cc1nc(C)c(C(=O)C2=C(O)C(=O)N(CCCn3ccnc3)C2c2ccc(Cl)cc2)s1 (stereo unspecified),n,n,n
COc1ccc(OC)c(C2C=C(c3ccc(C)c(C)c3)Nc3nnnn32)c1 (stereo unspecified),n,n,n
COc1cccc(C2C=C(c3ccc(OC)cc3OC)Nc3nnnn32)c1 (stereo unspecified),u,n,41
CCOc1cccc2cc(-c3csc(NC(=O)CCC(=O)N4CCN(C)CC4)n3)c(=O)oc12,x,n,n
CCSC1(SCC)N=C(N)C2(C#N)C(c3ccccc3)NC3=C(CCC3)C12C#N (stereo unspecified),n,n,n
O=C(COc1ccc(S(=O)(=O)NC2CCCCC2)cc1)Nc1ccc2c(c1)OCCO2,x,n,n
Cc1ccc2c(c1)N(CC(=O)OC(CC(C)C)C(=O)NC1CCCC1)C(=O)CO2 (stereo unspecified),n,-24,n
COc1cccc(C2=CC(c3cc(OC)ccc3OC)n3nnnc3N2)c1 (stereo unspecified),n,n,90
CCOC(=O)CC(N)c1ccc2c(c1)OCO2 (stereo unspecified),n,-21,n
CC(C)C(=O)Nc1ccc(NC(=O)c2cccc(F)c2)cn1,x,n,n
Cc1ccc(S(=O)(=O)Nn2c(C)ccc2C)cc1,n,n,n
Cn1c(C(=O)O)c(CC(=O)NCC2COc3ccccc3O2)c2ccccc21 (stereo unspecified),n,n,n
COc1cccc(C2=CC(c3cccc(OC)c3OC(F)F)n3nnnc3N2)c1 (stereo unspecified),n,n,n
CCCn1c(NC(=O)C2CCN(S(=O)(=O)c3cccs3)CC2)nc2ccccc21,x,n,84
O=C(NCCCN1CCN(c2cccc(Cl)c2)CC1)C1CCC(=O)N1Cc1ccccc1Cl (stereo unspecified),n,n,n
CC1=CC(C)(C)Nc2ccc(OC(=O)c3ccco3)cc21,14,-20,58
O=c1cc(CSc2nnc(-c3cccs3)n2Cc2ccccc2)nc2sc3ccccc3n12,x,n,71
Cc1ccc(NC(=O)CSc2nnc(CCCCCNC(=O)OC(C)(C)C)o2)c(C)c1,n,n,n
SMILES,SK-BR-3 tox 24h,Her2 expr inh,Jurkat viability
C=C1Cn2c(nnc2-c2ccc(Cl)cc2)S1,x,n,n
Cc1nc(NCc2ccco2)c2c3c(sc2n1)CCC3,n,n,36
Cn1c(C(=O)OCC(=O)NCCc2ccccc2)cc2sccc21,n,n,n
Cc1cc(C(=O)CSc2nnc(-c3cccs3)n2Cc2ccccc2)c(C)n1C,x,n,n
CCOC(=O)N1CCC(NC(=O)CCc2nc(-c3ccc(C)cc3)no2)CC1,n,n,n
Cc1cccc(N(CC(=O)NCc2ccc3c(c2)OCO3)C(=O)CCC(=O)Nc2ccccn2)c1,n,-30,n
Cn1c(C(=O)O)c(CC(=O)Nc2ccccc2F)c2ccccc21,30,n,n
N#Cc1nc(COc2ccccc2Cl)oc1N1CCCCCC1,x,n,n
CCc1nn2cc(-c3ccccc3)nc2s1,n,x,n
CCCCn1c(CN2CCN(C(=O)c3ccco3)CC2)nc2c1c(=O)n(C)c(=O)n2C,x,n,n
S=c1[nH]ncn1-c1ccccn1,n,n,n
O=C(Nc1ccc(Cl)cn1)c1cccc(F)c1,n,n,85
COc1ccc(C(=O)N2CCCC(c3nc(-c4ccc(OC)c(OC)c4)no3)C2)c(OC)c1 (stereo unspecified),n,n,n
COc1cccc(C2=CC(c3ccccc3)n3ncnc3N2)c1 (stereo unspecified),n,n,x
OC1(c2cccc(C(F)(F)F)c2)CCN(c2ncnc3c2[nH]c2ccc(F)cc23)CC1,n,n,53
CCOc1ccc(C(C)(C)C)cc1S(=O)(=O)N1CCOCC1,n,n,n
Oc1ccccc1-c1nnc(SCCN2CCOCC2)n1Cc1ccccc1,n,n,78
